Several values for one entry are separate records, joined by “and”; a condition that tells them apart may be missing. Equal values may be shown once. Read-outs that look alike come from different tables or passages of the source.
Assays:
Details in all cases: concentration: 1 μM, replicates: in singlicate, n = 1
TLK2 = tested on: TLK2
TNIK = tested on: TNIK
TNK1 = tested on: TNK1
TNK2 = tested on: TNK2
TNNI3K = tested on: TNNI3K
TRKA = tested on: T1, TRKA
T1 construct: gene NTRK1

TRKB = tested on: TRKB
TRKC = tested on: T2, TRKC
T2 construct: gene NTRK3

TRPM6 = tested on: TRPM6
TSSK1B = tested on: TSSK1B
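Also: KINOMEscan kinase panel screen.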

Compound	%Inh (TLK2) [%]	%Inh (TNIK) [%]	%Inh (TNK1) [%]	%Inh (TNK2) [%]	%Inh (TNNI3K) [%]	%Inh (TRKA) [%]	%Inh (TRKB) [%]	%Inh (TRKC) [%]	%Inh (TRPM6) [%]	%Inh (TSSK1B) [%]	%Inh (TLK2; 1 µM)	%Inh (TNIK; 1 µM)	%Inh (TNK1; 1 µM)	%Inh (TNK2; 1 µM)	%Inh (TNNI3K; 1 µM)	%Inh (TRKA; 1 µM)	%Inh (TRKB; 1 µM)	%Inh (TRKC; 1 µM)	%Inh (TRPM6; 1 µM)	%Inh (TSSK1B; 1 µM)
COc1cc(Nc2nccc(N3CCC(NC(=O)c4cccc(NC(C)=O)c4)C3)n2)cc(OC)c1OC (stereo not drawn) [GSK1379754]	0	0	0	16	0	69	0	22	22	18	–	–	–	–	–	–	–	–	–	–
O=C(c1ccc(-c2cc(-c3c[nH]nc3-c3ccccn3)ccn2)cc1)N1CCOCC1 [GW812171]	13	30	0	0	0	0	0	0	17	0	–	–	–	–	–	–	–	–	–	–
CNc1ncnc2[nH]ncc12 [SKF-18355]	0	17	0	0	0	0	0	0	23	0	–	–	–	–	–	–	–	–	–	–
O=C(NOCC1CC1)c1ccc(F)c(F)c1Nc1ccc(I)cc1Cl	0	2	26	0	0	0	0	0	0	0	–	–	–	–	–	–	–	–	–	–
CC(C)(CN)c1nc(-c2ccc(Cl)c(O)c2)c(-c2ccncc2)[nH]1.O=C(O)C(F)(F)F [SB-477794]	–	–	–	–	–	–	–	–	–	–	10% and 4%	89% and 87%	0% and 84%	0% and 5%	85% and 77%	0% and 49%	75% and 32%	55% and 46%	69% and 54%	17% and 0%
Cc1nnc(-c2ccc3ncc(-c4ccc(S(C)=O)cc4)n3c2)o1 (stereo not drawn)	0	0	0	0	1	0	0	36	6	0	–	–	–	–	–	–	–	–	–	–
Cl.Cl.Cl.Fc1ccc(-c2ncn(C3CCNCC3)c2-c2ccnc(Nc3ccccc3)n2)cc1 [SB-238039]	–	–	–	–	0	0	–	–	–	0	13% and 0%	86% and 84%	58% and 12%	0% and 10%	–	–	18% and 16%	67% and 0%	6% and 0%	–
Cl.Nc1ncnc2occ(-c3ccc(NC(=O)Nc4cc(C(F)(F)F)ccc4F)cc3)c12 [SB-707548]	4	67	46	20	90.8	100	94.1	100	0	0	–	–	–	–	–	–	–	–	–	–
Cc1ccc(C(=O)NCC(N)=O)cc1-n1c(C)cc(OCc2ccc(F)cc2F)c(Br)c1=O	0	0	0	15	14	0	0	0	0	26	–	–	–	–	–	–	–	–	–	–
NS(=O)(=O)c1cccc(-c2ccc3ncc(N4CCOCC4)nc3c2)c1 [GSK1535721]	8	34	0	2	14	37	0	5	0	0	–	–	–	–	–	–	–	–	–	–
NS(=O)(=O)c1cccc(-c2ccc3nccc(-c4cccc(S(N)(=O)=O)c4)c3c2)c1 [GW867253]	15	16	0	0	0	0	0	0	0	0	–	–	–	–	–	–	–	–	–	–
N#Cc1ccc(-c2cc(-c3c[nH]nc3-c3ccccn3)ccn2)cc1 [GW693028]	0	75	0	12	31	0	4	16	0	16	–	–	–	–	–	–	–	–	–	–
Nc1nccc(-c2c(-c3ccc(F)cc3)ncn2C2CCN(CC(F)(F)F)CC2)n1 [SB-236560]	0	6	0	10	0	70	35	18	0	0	–	–	–	–	–	–	–	–	–	–
Cc1cccc(-c2nc(-c3ccc(S(C)(=O)=O)cc3)sc2-c2ccncc2)c1	13	36	0	0	0	6	0	0	9	0	–	–	–	–	–	–	–	–	–	–
Cc1ccc(NC(=O)c2ccnc(N3CCN(C)CC3)c2)cc1-c1ccc(C(=O)NCC2CC2)cc1 [GW775604]	0	0	34	0	0	0	0	0	0	0	–	–	–	–	–	–	–	–	–	–
NS(=O)(=O)CCc1cccc(Nc2nccc(-c3c(-c4cccc(NC(=O)c5c(F)cccc5F)c4)nn4ccccc34)n2)c1 [GSK336735]	2	85	100	89	48	0	19	11	56	28	–	–	–	–	–	–	–	–	–	–
COCCNC(=O)c1ccc(-c2cc(C(=O)NC3CC3)cc(F)c2C)cc1 [GW868318]	0	0	40	16	11	27	43	30	20	0	–	–	–	–	–	–	–	–	–	–

Compound	%Inh (TLK2) [%]	%Inh (TNIK) [%]	%Inh (TNK1) [%]	%Inh (TNK2) [%]	%Inh (TNNI3K) [%]	%Inh (TRKA) [%]	%Inh (TRKB) [%]	%Inh (TRKC) [%]	%Inh (TRPM6) [%]	%Inh (TSSK1B) [%]	%Inh (TLK2; 1 µM)	%Inh (TNIK; 1 µM)	%Inh (TNK1; 1 µM)	%Inh (TNK2; 1 µM)	%Inh (TNNI3K; 1 µM)	%Inh (TRKA; 1 µM)	%Inh (TRKB; 1 µM)	%Inh (TRKC; 1 µM)	%Inh (TRPM6; 1 µM)	%Inh (TSSK1B; 1 µM)
Cc1cn2c(=O)cc(N3CCOCC3)nc2n1Cc1cccc(Cl)c1Cl [GSK2334006]	0	0	0	12	0	17	0	0	0	29	–	–	–	–	–	–	–	–	–	–
Cc1c2ccc(N(C)c3ccnc(Nc4cccc(S(N)(=O)=O)c4)n3)cc2nn1Cc1ccccc1.Cl.Cl [GW787226]	12	88	62	0	3	0	0	0	41	1	–	–	–	–	–	–	–	–	–	–
CN(C1=C(c2ccccc2)C(=O)NC1=O)c1ccccc1 [SB-334860]	6	4	7	18	20	18	0	0	31	11	–	–	–	–	–	–	–	–	–	–
CN1c2ccc(CNc3ccc(F)cc3)cc2-c2c(cnn2C)S1(=O)=O	0	9	12	0	0	0	0	0	0	0	–	–	–	–	–	–	–	–	–	–
C[C@@H](Oc1cc(-n2cnc3ccc(NC(=O)NC(C)(C)C)cc32)sc1C(N)=O)c1ccccc1Cl [GSK346294]	0	0	0	9	13	33	0	0	0	20	–	–	–	–	–	–	–	–	–	–
O=C(Nc1cccc(-c2nn3ncccc3c2-c2ccnc(Nc3cccc(C(F)(F)F)c3)n2)c1)c1c(F)cccc1F [GSK299495]	0	14	90.5	49	8	0	39	20	33	5	–	–	–	–	–	–	–	–	–	–
c1ccc(-c2cc(-c3c[nH]nc3-c3ccccn3)ccn2)cc1 [GW576604]	0	72	0	1	89	54	25	0	11	3	–	–	–	–	–	–	–	–	–	–
CCc1ccnc(/C=C/c2n[nH]c3cc(Sc4ccccc4C(=O)NC)ccc23)c1	0	5	48	0	5	56	0	0	4	0	–	–	–	–	–	–	–	–	–	–
Cc1nnc(-c2ccc3occ(-c4ccc(C(C)O)cc4)c3c2)o1 (stereo not drawn)	0	0	0	0	27	0	0	37	0	0	–	–	–	–	–	–	–	–	–	–
COc1ccc(Nc2nccc(N3CCC(NC(=O)Nc4cccc(C(C)=O)c4)C3)n2)cc1 (stereo not drawn) [GSK1379731]	0	0	0	0	48	50	44	78	2	0	–	–	–	–	–	–	–	–	–	–
O=C(Nc1n[nH]c2cc(-c3cccc(F)c3)ccc12)C1CC1 [SB-735464]	0	72	9	0	0	4	2	38	7	0	–	–	–	–	–	–	–	–	–	–
Fc1ccc(-c2ncn(CCCN3CCOCC3)c2-c2cccnc2)cc1 [SB-211743]	0	13	14	0	0	0	0	0	3	0	–	–	–	–	–	–	–	–	–	–
O=c1cc(N2CCOCC2)nc2n(Cc3cccc(C(F)(F)F)c3)ccn12 [GSK2297543]	3	0	0	11	6	20	0	0	0	16	–	–	–	–	–	–	–	–	–	–
O=C(NCCNc1ccnc(Nc2ccc(F)cc2)n1)Nc1ccccc1F [GSK1379880]	0	0	0	8	5	0	18	13	24	0	–	–	–	–	–	–	–	–	–	–
NCC(NC(=O)c1cc(-c2cn[nH]c2)c(-c2ccnc3[nH]ccc23)s1)c1ccccc1.O=C(O)C(F)(F)F.O=C(O)C(F)(F)F (stereo not drawn) [GSK1325775]	14	39	0	0	0	76	57	57	45	33	–	–	–	–	–	–	–	–	–	–
COc1ccc(S(=O)(=O)NC2CCN(c3cc(C)nc(Nc4cccc(C#N)c4)n3)CC2)cc1.O=C(O)C(F)(F)F [GSK1653539]	0	0	0	8	0	7	0	0	0	0	–	–	–	–	–	–	–	–	–	–

Reference: publication PMC5540273 (PLoS ONE, 2017)
